# PubChem BioAssay (NCATS)
# Unmarked numbers belong to inactive results. Inconclusive results are not listed. A call without a number means that no potency is given here. Activity calls are given as the source filed them. Unless noted, calls come from the whole dose curve; as a rule, active = well fitted curve in the direction sought with a large enough effect; inconclusive = small, poorly fitted or top-dose-only effect, or another doubt; inactive = no such curve, though single readings can be large; an effect the other way counts as inactive or inconclusive.
# Assays:
# [1] = biological target: Cytochrome P450 1A2 (Homo sapiens) (UniProt P05177); experiment: p450-cyp1a2 (AID 410; calls by dose curve; note: potency is the fitted concentration of half-maximal effect)
# Cytochrome P450 1A2 (Homo sapiens), sequence (P05177 whole entry, looked up): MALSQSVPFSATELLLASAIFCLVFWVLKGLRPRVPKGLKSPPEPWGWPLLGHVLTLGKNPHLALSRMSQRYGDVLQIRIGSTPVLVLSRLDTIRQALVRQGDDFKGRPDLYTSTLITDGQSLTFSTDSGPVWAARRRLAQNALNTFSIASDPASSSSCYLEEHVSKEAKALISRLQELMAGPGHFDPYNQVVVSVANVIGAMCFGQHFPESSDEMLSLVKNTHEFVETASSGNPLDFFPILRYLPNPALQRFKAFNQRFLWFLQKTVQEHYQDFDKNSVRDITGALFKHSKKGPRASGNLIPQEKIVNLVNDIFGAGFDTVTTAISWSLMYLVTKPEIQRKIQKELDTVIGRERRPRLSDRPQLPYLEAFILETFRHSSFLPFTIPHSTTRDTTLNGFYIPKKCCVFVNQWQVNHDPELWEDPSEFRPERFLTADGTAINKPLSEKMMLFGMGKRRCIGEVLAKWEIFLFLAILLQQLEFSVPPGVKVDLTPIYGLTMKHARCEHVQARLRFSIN
# Outline: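 20nM CYP1A2, 100uM Luciferin-ME (=Km), 100mM KPO4; cpd 10 min RT; +NADPH regen, 60 min RT; stop/detect 20 min; luminescence. Normalized to furafylline 57 uM = full inhibition.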
# [2] = biological target: Glucocorticoid receptor (Homo sapiens) (UniProt P04150); experiment: GR-GFP Redistribution (AID 450;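 active = compounds whose dose series gives a full or clear partial fitted curve of increased nuclear translocation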; note: potency is the fitted concentration of half-maximal effect); conditions: U2OS GR-GFP nuclear translocation, laser cytometry, 2 h
# Glucocorticoid receptor (Homo sapiens), sequence (P04150 whole entry, looked up, the tested form may be a part): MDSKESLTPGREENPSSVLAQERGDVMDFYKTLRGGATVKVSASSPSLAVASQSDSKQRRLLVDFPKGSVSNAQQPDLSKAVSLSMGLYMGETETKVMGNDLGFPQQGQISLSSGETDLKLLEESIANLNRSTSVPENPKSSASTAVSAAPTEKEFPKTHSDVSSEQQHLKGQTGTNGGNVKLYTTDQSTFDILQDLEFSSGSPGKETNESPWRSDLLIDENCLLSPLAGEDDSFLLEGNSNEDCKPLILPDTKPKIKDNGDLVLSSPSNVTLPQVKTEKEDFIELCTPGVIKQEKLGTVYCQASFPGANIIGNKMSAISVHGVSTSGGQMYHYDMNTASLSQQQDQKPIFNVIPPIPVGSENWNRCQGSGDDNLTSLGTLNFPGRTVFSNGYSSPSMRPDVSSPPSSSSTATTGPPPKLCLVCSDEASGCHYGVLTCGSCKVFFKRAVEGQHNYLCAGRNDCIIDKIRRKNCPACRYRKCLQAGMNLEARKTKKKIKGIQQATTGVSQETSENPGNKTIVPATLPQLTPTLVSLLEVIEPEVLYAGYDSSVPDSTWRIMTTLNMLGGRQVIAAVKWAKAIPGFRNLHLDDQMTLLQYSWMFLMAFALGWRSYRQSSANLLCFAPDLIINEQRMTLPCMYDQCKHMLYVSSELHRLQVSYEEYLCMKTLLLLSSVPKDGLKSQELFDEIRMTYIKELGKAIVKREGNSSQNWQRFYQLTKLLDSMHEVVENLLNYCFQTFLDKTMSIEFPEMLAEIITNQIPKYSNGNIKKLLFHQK
# [3] = biological target: Glucocorticoid receptor (Homo sapiens) (UniProt P04150); experiment: GR-EFC Redistribution (AID 451; calls by dose curve; note: potency is the fitted concentration of half-maximal effect); conditions: CHO-K1 GR-EFC translocation, beta-gal luminescence, 2 h
# Outline: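 Translocation of GR-ED fusion to nuclear EA restores b-gal, read by luminescence after 1 h room-temperature detection. Engineered CHO-K1 biosensor cells, 1,000/well, exposed 2 h at 37 C to titrations up to 46 uM final.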
# [4] = biological target: 3',5'-cyclic-AMP phosphodiesterase 4B (Homo sapiens) (UniProt Q07343); experiment: qHTS Assay for Inhibitors of PDE-IV (AID 607; active = well fitted activation curve with a large enough effect in the main read-out, with a control signal flat, not every such curve was filed as active)
# 3',5'-cyclic-AMP phosphodiesterase 4B (Homo sapiens), sequence (Q07343 whole entry, looked up): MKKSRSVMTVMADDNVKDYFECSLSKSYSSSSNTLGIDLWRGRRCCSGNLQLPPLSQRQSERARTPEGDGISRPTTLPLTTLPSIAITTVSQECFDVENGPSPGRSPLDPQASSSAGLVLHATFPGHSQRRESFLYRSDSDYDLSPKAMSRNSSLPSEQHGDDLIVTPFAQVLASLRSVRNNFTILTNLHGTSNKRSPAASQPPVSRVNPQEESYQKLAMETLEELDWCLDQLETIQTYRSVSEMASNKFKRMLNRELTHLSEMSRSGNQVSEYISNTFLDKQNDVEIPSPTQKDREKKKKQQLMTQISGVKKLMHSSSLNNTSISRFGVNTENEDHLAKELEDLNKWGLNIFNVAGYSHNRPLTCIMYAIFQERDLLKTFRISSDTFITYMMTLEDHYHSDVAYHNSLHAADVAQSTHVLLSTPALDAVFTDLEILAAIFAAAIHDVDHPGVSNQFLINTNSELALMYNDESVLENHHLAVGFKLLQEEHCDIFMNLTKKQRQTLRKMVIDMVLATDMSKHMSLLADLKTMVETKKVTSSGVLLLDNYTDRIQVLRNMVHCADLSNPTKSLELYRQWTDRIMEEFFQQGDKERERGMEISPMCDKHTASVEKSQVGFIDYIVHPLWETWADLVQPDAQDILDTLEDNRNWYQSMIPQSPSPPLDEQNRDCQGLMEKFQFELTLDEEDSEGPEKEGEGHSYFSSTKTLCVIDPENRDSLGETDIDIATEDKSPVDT
# Outline: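 ACTOne HEK293 cells carry a modified cAMP-gated CNG channel and express endogenous PDE4; plated 1000 cells/well, compounds up to 22.9 uM final. Membrane-potential dye fluorescence (ex 535/em 590) was read; parental cells received 10 uM forskolin + 100 uM RO 20-1724.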
# [5] = biological target: Guanine nucleotide-binding protein G(i) subunit alpha-1 (Homo sapiens) (UniProt P63096); experiment: qHTS Assay for Inhibitors of RGS12 GoLoco Motif Activity (Green Fluorophore) (AID 879); note: potency is the fitted concentration of half-maximal effect
# Outline: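 A drop in FITC polarization marked displacement of the FITC-tagged RGS12 GoLoco peptide (10 nM) from Gαi1 (50 nM). Compounds were incubated 10 min at room temperature in Tris pH 7.5 buffer containing 150 mM NaCl, 0.1 mM GDP and 0.05% NP40; unlabeled peptide titration served as control.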
# [6] = biological target: Cytochrome P450 2C9 (Homo sapiens) (UniProt P11712); experiment: qHTS Assay for Inhibitors and Substrates of Cytochrome P450 2C9 (AID 883); note: nearly all actives have a fitted effect of over 60% in size; note: potency is the fitted concentration of half-maximal effect
# Cytochrome P450 2C9 (Homo sapiens), sequence (P11712 whole entry, looked up): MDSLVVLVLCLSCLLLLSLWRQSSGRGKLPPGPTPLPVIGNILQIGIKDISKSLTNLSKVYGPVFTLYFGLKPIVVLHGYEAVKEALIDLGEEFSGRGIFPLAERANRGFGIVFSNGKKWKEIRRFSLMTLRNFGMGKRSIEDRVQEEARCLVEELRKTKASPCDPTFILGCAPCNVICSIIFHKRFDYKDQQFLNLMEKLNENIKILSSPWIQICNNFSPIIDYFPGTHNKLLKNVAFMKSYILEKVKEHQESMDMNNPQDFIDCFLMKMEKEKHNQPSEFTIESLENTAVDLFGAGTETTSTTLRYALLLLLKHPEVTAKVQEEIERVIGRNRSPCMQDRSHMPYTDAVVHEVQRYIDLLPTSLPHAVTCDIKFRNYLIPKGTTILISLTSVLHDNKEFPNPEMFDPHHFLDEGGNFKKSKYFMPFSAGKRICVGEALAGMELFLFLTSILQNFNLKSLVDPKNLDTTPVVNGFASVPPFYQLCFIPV
# Outline: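 Turnover of Luciferin-H (100uM, KM) by 10nM human CYP2C9 was measured over 60 min at 37C with NADPH regeneration; inhibitors and some substrates reduce luminescence. Data normalized to sulphaphenazole 57uM.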
# [7] = biological target: Cytochrome P450 3A4 (Homo sapiens) (UniProt P08684); experiment: qHTS Assay for Activators of Cytochrome P450 3A4 (AID 885); note: nearly all actives have a fitted effect of over 65% in size
# Cytochrome P450 3A4 (Homo sapiens), sequence (P08684 whole entry, looked up): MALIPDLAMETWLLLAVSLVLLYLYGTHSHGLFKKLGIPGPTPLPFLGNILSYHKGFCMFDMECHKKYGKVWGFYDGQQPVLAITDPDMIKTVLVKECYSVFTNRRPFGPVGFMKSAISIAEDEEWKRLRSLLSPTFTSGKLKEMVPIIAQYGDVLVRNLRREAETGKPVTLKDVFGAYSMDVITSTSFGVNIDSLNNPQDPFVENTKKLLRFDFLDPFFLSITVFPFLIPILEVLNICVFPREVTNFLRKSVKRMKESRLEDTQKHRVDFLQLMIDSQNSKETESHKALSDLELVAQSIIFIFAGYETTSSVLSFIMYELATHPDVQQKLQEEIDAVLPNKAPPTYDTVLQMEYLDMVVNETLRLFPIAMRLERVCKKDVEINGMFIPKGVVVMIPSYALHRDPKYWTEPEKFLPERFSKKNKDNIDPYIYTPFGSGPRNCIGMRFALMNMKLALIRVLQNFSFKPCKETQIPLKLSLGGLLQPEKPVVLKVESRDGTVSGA
# Outline: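 CYP3A4 activity: Luciferin-PPXE O-dealkylation, 25uM substrate, 200mM KPO4, RT throughout. Read-out is luciferase luminescence; higher values reflect activation.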
# [8] = biological target: Cytochrome P450 2D6 (Homo sapiens) (UniProt P10635); experiment: qHTS Assay for Inhibitors and Substrates of Cytochrome P450 2D6 (AID 891); note: nearly all actives have a fitted effect of over 60% in size; note: potency is the fitted concentration of half-maximal effect;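 for activity change, negative = inhibition: luciferin methyl ether substrate demethylated by CYP2D6 with NADPH regeneration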
# Cytochrome P450 2D6 (Homo sapiens), sequence (P10635 whole entry, looked up): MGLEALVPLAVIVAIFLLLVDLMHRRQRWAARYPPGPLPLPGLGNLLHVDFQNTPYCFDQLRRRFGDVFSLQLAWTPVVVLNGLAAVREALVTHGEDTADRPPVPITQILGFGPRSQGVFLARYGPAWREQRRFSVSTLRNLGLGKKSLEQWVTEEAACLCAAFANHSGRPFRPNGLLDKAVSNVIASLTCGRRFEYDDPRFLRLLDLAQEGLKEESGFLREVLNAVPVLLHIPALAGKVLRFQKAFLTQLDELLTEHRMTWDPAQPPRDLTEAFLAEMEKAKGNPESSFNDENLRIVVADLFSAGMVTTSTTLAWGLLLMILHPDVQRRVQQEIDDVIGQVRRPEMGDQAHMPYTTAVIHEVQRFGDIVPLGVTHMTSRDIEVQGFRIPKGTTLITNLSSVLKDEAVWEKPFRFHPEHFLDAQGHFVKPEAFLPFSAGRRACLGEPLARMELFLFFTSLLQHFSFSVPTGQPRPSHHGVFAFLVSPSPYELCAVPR
# Outline: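 Luminescent read-out of luciferin formed by 5 nM human CYP2D6 demethylating 30 uM Luciferin-ME EGE (Km level) over 60 min at room temperature after NADPH regeneration addition. Data normalized to full inhibition by 1.43 uM quinidine.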
# [9] = biological target: Cytochrome P450 2C19 (Homo sapiens) (UniProt P33261); experiment: qHTS Assay for Inhibitors and Substrates of Cytochrome P450 2C19 (AID 899); note: nearly all actives have a fitted effect of over 60% in size; note: potency is the fitted concentration of half-maximal effect
# Cytochrome P450 2C19 (Homo sapiens), sequence (P33261 whole entry, looked up): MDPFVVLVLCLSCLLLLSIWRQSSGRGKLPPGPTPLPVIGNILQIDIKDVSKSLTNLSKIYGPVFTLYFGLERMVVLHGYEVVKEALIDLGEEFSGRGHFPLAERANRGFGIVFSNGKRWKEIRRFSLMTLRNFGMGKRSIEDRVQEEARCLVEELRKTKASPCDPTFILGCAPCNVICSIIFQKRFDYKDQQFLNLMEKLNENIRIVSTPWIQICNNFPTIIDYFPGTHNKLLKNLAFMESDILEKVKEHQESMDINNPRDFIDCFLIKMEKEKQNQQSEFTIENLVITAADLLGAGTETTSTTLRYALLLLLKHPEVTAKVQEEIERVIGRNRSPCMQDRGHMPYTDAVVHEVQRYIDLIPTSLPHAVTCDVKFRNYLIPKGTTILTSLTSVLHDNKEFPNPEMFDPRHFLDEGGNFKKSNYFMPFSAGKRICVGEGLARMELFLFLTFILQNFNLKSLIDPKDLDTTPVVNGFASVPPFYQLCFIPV
# Outline: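 Reactions contain 5nM enzyme, 10uM Luciferin-H EGE (KM) and 50mM KPO4; compound preincubates 10 min at 37C, NADPH regeneration starts turnover for 60 min. Luminescence after detection reagent gives activity.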
# [10] = qHTS Assay for Identification of Small Molecule Agonists for Hypoxia Response Element Signaling Pathway (AID 914; active = well fitted activation curve with a large enough effect in the signal ratio, with a control signal flat, not every such curve was filed as active; the % refers to the signal ratio); conditions: ME-180 (cervical carcinoma) HRE-bla reporter, beta-lactamase ratio, CoCl2, 17 h; activation: stronger effect = higher value
# Outline: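 HRE-bla ME-180 cells, overnight plating in Opti-MEM with 0.5% dialyzed FBS; cpd titration + EC50 CoCl2, 17 h, 37 degrees Celsius; CCF4 2.5 h RT; 460/530 nm ratio; AC50.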
# [11] = biological target: Muscarinic acetylcholine receptor M1 (Rattus norvegicus) (UniProt P08482); experiment: qHTS Assay for Antagonists of Acetylcholine Muscarinic M1 Receptor: Kinetic Measurement of Intracellular Calcium Response (AID 943);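 note: Fluo-4 calcium signal as peak divided by basal fluorescence over 4 min; nearly all actives have a fitted effect of over 75% in size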
# Muscarinic acetylcholine receptor M1 (Rattus norvegicus), sequence (P08482 whole entry, looked up): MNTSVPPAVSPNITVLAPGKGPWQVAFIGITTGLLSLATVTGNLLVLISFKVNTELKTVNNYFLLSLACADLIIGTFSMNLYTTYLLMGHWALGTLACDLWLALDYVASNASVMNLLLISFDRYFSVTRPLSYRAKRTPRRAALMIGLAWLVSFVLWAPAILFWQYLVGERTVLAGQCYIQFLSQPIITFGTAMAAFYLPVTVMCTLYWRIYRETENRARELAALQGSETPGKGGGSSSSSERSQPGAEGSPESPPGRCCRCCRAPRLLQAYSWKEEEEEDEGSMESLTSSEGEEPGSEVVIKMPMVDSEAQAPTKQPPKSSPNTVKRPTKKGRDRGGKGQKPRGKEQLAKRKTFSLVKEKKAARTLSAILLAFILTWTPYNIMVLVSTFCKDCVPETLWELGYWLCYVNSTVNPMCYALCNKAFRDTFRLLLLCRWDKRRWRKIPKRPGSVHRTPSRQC
# Outline: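 Read-out: peak over basal Fluo-4 fluorescence, kinetic at 1 Hz for 4 min after EC80 carbachol (100 nM final). Rat M1-CHO cells, dye loaded 1 h at 37C, compound added 10 min before agonist.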
# [12] = biological target: Muscarinic acetylcholine receptor M1 (Rattus norvegicus) (UniProt P08482); experiment: qHTS Assay for Antagonists of Acetylcholine Muscarinic M1 Receptor: Measurement of IP-One Response (AID 944); note: nearly all actives have a fitted effect of over 75% in size
# Outline: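 Read-out: HTRF competition between d2-IP1 and Eu-cryptate anti-IP1 antibody, emission 620 and 665 nm. Stimulus was carbachol, EC80 (200 nM), for 30 min in M1-CHO cells (rat receptor), after 10 min compound pre-treatment.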
# [13] = biological target: Pyruvate kinase PKM (Homo sapiens) (UniProt P14618); experiment: qHTS Assay for Activators of Human Muscle Pyruvate Kinase (AID 954; active = well fitted curve in the direction sought with a large enough effect, not every such curve was filed as active)
# Pyruvate kinase PKM (Homo sapiens), sequence (P14618 whole entry, looked up): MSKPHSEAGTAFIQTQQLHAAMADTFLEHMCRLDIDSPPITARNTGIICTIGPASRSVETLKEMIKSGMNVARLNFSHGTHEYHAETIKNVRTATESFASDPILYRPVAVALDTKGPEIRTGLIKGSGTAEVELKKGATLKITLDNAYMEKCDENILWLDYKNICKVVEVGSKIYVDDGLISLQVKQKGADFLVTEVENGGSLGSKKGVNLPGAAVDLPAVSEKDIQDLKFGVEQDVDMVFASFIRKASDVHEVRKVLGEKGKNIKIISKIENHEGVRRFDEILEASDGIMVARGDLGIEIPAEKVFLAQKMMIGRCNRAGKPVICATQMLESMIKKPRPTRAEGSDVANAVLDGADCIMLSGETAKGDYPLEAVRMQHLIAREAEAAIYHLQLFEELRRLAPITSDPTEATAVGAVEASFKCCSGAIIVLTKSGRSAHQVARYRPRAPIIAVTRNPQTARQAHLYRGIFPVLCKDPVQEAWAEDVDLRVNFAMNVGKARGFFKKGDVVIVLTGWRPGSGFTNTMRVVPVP
# Outline: (§1)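 A coupled luminescent readout tracked ATP made from ADP by purified PKM2. Final conditions included 0.1 nM enzyme, PEP and ADP at 0.5 and 0.1 mM, pH 7.2 imidazole buffer with BSA, and a one-hour room-temperature reaction.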
# [14] = biological target: Pyruvate kinase PKM (Homo sapiens) (UniProt P14618); experiment: qHTS Assay for Inhibitors of Human Muscle Pyruvate Kinase (AID 958)
# Outline: as §1
# [15] = biological target: Pyruvate kinase (Leishmania mexicana) (UniProt Q27686); experiment: qHTS Validation Assay for Activators of Leishmania Mexicana Pyruvate Kinase (AID 959)
# Outline: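 Luminescent ATP detection (PKLight) after a 1 h room-temperature reaction of 0.2 nM LmPYK E451W mutant with 0.5 mM PEP and 0.1 mM ADP at pH 7.2. Activity is normalized to DMSO-only control wells.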
# [16] = biological target: Alpha-galactosidase A (Homo sapiens) (UniProt P06280); experiment: Counterscreen for Glucocerebrosidase Inhibitors: qHTS Assay for Human alpha-Galactosidase at pH 4.5 (AID 992)
# Outline: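 Citrate buffer pH 4.5, Tween-20 0.005%. Enzyme 2 nM, substrate 80 uM, 20 min RT. Stop pH 10. Fluorescence Ex 365/Em 440. AC50 by Hill fit.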
# [17] = biological target: alpha-glucosidase (Oryza sativa, rice) (UniProt Q653V4); experiment: Counterscreen for Glucocerebrosidase Inhibitors: qHTS Assay for Rice alpha-Glucosidase at pH 5.0 (AID 997)
# Outline: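 Endpoint fluorogenic assay at pH 5.0: compounds (0.7 nM to 77 uM) titrated against 4 nM rice enzyme and 400 uM 4-MU-alpha-glucoside for 20 min at room temperature; NaOH/glycine stop, read ex 365/em 440 nm, Hill-fitted AC50.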
# [18] = biological target: Mitogen-activated protein kinase 10 (Mus musculus) (UniProt Q61831); experiment: JNK3 AlphaScreen Assay (AID 530; active = well fitted curve in either direction with a large enough effect, not every such curve was filed as active;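 note: kinase came from lysate of stimulated human HepG2 cells; signal reports phosphorylation of biotinylated GST-cJun 1-79 at Ser73 with 10 µM ATP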)
# Outline: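 Kinase buffer: 20 mM Tris-HCl pH 7.6, 10 mM MgCl2, 1 mM DTT, 0.1 mM Na3VO4, 0.01% Tween-20; ATP 10 uM. Substrate biotin-GST-cJun(1-79), enzyme from activated HepG2 lysates. Detection by Ser73 phospho-antibody AlphaScreen.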
# [19] = biological target: Ubiquitin carboxyl-terminal hydrolase 1 (Homo sapiens) (UniProt O94782); experiment: Inhibitors of USP1/UAF1: Pilot qHTS (AID 504865);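 note: rhodamine fluorescence freed from ubiquitin-rhodamine substrate followed over time; top concentration of the series differs between compounds; nearly all actives have a fitted effect of over 35% in size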
# Outline: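 Kinetic fluorescence assay: 1nM USP1/UAF1, 15 min compound preincubation, then 150nM Ub-Rho; 480/540 nm.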
# [20] = biological target: Cytochrome P450 3A4 (Homo sapiens) (UniProt P08684); experiment: qHTS Assay for Inhibitors and Substrates of Cytochrome P450 3A4 (AID 884); note: potency is the fitted concentration of half-maximal effect; nearly all actives have a fitted effect of over 50% in size
# Outline: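 Luminescent readout of luciferin produced by CYP3A4 (20 nM) dealkylation of Luciferin-PPXE, 25 uM (its KM). NADPH-driven reaction ran 60 min at RT after 10 min compound preincubation; data scaled to 57 uM ketoconazole as 100% inhibition.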
# [21] = NFAT Signaling Pathway (AID 444; active = well fitted curve in either direction with a large enough effect, not every such curve was filed as active;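 note: carbachol stimulus at about its EC50 of 1 µM final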); conditions: Jurkat NFAT-bla M1, carbachol, beta-lactamase ratio, 5 h; at 17.2 µM (top of the series) unless noted
# Outline: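 Read-out: CCF4 FRET ratio (460 nm/530 nm) after 1 h RT dye loading, used for %activity and AC50 from titration series. Cells: Jurkat NFAT-β-lactamase/M1 line, treated with compound plus 1 uM carbachol for 5 h, 37 °C.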
# [22] = Stat Signaling Pathway (AID 446; active = well fitted curve in either direction with a large enough effect, not every such curve was filed as active;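 note: ME-180 cervical cancer cells given 40 pM IL-6 alongside compound; SIE-controlled beta-lactamase reporter measured as 460/530 nm FRET emission ratio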)
# Outline: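 Compound effects on IL-6-induced STAT reporter activity were measured in ME-180 cells. After overnight culture, cells were co-treated with 40 pM IL-6 for 5 hrs before beta-lactamase substrate loading at room temperature.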
compound,measurement,setting,value
CN[C@@H](C)[C@@H](O)c1ccccc1,Potency,[1],3.16 µM (active)
same,Potency,[2],> 46 µM
same,Potency,[3],> 46 µM
same,outcome,[4],inactive
same,Potency,[5],7.94 µM (active)
same,Potency,[6],794 nM (active)
same,Potency,[7],inactive
same,Potency,[8],12.6 µM (active)
same,Potency,[9],1.58 µM (active)
same,activation,[10],24.4%
same,Potency,[11],inactive
same,Potency,[12],inactive
same,outcome,[13],inactive
same,Potency,[14],7.94 µM (active)
same,outcome,[15],inactive
same,outcome,[16],inactive
same,outcome,[17],inactive
CC[C@H]1[C@@H]2C[C@@H]3[C@@H]4N(C)c5ccccc5[C@@]45C[C@@H]([C@H]2[C@@H]5O)N3[C@@H]1O,Potency,[1],inactive
same,Potency,[2],> 46 µM
same,Potency,[3],> 46 µM
same,outcome,[18],inactive
same,Potency,[6],inactive
same,Potency,[8],3.16 µM (active)
same,Potency,[9],inactive
CN(CCc1ccc(Cl)c(Cl)c1)[C@H]1CCCC[C@H]1N1CCCC1,Potency,[1],31.6 µM (active)
same,outcome,[18],inactive
same,Potency,[7],inactive
same,Potency,[8],0.0063 µM (active)
same,Potency,[19],inactive
O=C(O)[C@H]1C[C@@H]1[C@H](NP(=O)(c1ccccc1)c1ccccc1)c1ccccc1,Potency,[1],inactive
same,outcome,[18],inactive
same,outcome,[4],inactive
C/C=C1\C[C@H](C)[C@](O)(CO)C(=O)OCC2=CCN3CC[C@@H](OC1=O)[C@@H]23,Potency,[1],inactive
same,Potency,[2],> 46 µM
same,Potency,[3],> 46 µM
same,outcome,[18],inactive
same,Potency,[6],inactive
same,Potency,[8],inactive
same,Potency,[9],inactive
C=C[C@@H]1CN2CC[C@H]1C[C@H]2[C@@H](O)c1ccnc2ccccc12,Potency,[1],inactive
same,Potency,[2],> 46 µM
same,outcome,[18],inactive
same,Potency,[6],inactive
same,Potency,[8],0.1 µM (active)
same,Potency,[9],inactive
CN[C@H]1[C@H]2[C@H]3CCN2C[C@@H]1O3,Potency,[1],inactive
same,Potency,[3],> 46 µM
same,outcome,[18],inactive
same,Potency,[6],inactive
same,Potency,[8],inactive
same,Potency,[9],inactive
CCC/C=C(\CCC)C(NP(=O)(c1ccccc1)c1ccccc1)c1ccccc1 (configuration not stated),Potency,[1],15.8 µM (active)
same,outcome,[18],inactive
same,Potency,[20],6.31 µM (active)
same,Potency,[7],inactive
C[C@H]1CC[C@]2(NC1)O[C@@H]1C[C@@H]3[C@@H]4CC=C5C[C@H](O)CC[C@@]5(C)[C@H]4CC[C@@]3(C)[C@H]1[C@@H]2C,Potency,[1],inactive
same,Potency,[2],> 46 µM
same,Potency,[3],> 46 µM
same,outcome,[18],inactive
same,Potency,[6],inactive
same,Potency,[8],inactive
same,Potency,[9],inactive
CC(C)C[C@H]1C(=O)N2CCC[C@@H]2[C@]2(O)O[C@](NC(=O)[C@H]3C=C4c5cccc6[nH]cc(c56)C[C@H]4N(C)C3)(C(C)C)C(=O)N12,Potency,[1],31.6 µM (active)
same,Potency,[2],> 46 µM
same,Potency,[3],> 46 µM
same,outcome,[4],inactive
same,Potency,[8],inactive
CC[C@H]1CN2CC[C@@H]1C[C@@H]2[C@H](O)c1ccnc2ccccc12,Potency,[1],inactive
same,Potency,[2],> 46 µM
same,outcome,[18],inactive
same,outcome,[4],inactive
same,Potency,[6],inactive
same,Potency,[8],3.16 µM (active)
same,Potency,[9],inactive
CCN(CC)CCN=C(C)c1c(O)n(-c2ccccc2OC)c(=O)[nH]c1=O,"activity change, negative = inhibition",[21],-15.6%
same,outcome,[22],inactive
same,Potency,[2],> 20.6 µM
